# Assay results published in the supplement of paper PMC11732987, “Enantioselective OTUD7B fragment discovery through chemoproteomics screening and high-throughput optimisation” (Communications Chemistry, 2025).
# Values without a mark were called inactive.
# Columns and labels:
# Assay in all cases: log2 ratio of Biotin-Ahx-Ub-VS probe labelling (fragment/DMSO); higher = less target engagement (more negative = stronger competition), active = hit call of the paper (q ≤ 0.05, log2 ratio ≤ -1)
# Conditions in all cases: compound concentration: 200 uM; treatment time: 3 h
# OTUD6B = molecular target: T1, OTUD6B (UniProt Q8N6M0)
# T1 sequence (whole entry): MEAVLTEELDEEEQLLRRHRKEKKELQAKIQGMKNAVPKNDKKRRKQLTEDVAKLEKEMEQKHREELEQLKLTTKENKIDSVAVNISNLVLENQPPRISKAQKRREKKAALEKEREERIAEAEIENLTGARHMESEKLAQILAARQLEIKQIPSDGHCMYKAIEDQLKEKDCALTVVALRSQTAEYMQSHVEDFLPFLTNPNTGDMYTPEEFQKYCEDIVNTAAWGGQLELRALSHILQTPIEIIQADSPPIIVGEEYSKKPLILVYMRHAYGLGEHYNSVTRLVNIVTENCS
# Procedure, shortened: (§1)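 Labelled DUBs from HEK293T lysate were NeutrAvidin-enriched, digested with LysC and trypsin, and run by diaPASEF LC-MS/MS. Before that, each 495 µg sample in Tris/CHAPS/IGEPAL buffer with protease inhibitors was treated in triplicate with fragment at 200 µM or vehicle for 3 h, then with Biotin-Ahx-Ub-VS at 0.5 µM final for 1 h. Values are average log2 ratios of fragment over vehicle by unpaired t-test, based on global-median-normalised Spectronaut label-free quantities from proteins with ≥2 unique peptides.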
# OTUD7B = molecular target: T2, OTUD7B (UniProt Q6GQQ9)
# T2 sequence (whole entry): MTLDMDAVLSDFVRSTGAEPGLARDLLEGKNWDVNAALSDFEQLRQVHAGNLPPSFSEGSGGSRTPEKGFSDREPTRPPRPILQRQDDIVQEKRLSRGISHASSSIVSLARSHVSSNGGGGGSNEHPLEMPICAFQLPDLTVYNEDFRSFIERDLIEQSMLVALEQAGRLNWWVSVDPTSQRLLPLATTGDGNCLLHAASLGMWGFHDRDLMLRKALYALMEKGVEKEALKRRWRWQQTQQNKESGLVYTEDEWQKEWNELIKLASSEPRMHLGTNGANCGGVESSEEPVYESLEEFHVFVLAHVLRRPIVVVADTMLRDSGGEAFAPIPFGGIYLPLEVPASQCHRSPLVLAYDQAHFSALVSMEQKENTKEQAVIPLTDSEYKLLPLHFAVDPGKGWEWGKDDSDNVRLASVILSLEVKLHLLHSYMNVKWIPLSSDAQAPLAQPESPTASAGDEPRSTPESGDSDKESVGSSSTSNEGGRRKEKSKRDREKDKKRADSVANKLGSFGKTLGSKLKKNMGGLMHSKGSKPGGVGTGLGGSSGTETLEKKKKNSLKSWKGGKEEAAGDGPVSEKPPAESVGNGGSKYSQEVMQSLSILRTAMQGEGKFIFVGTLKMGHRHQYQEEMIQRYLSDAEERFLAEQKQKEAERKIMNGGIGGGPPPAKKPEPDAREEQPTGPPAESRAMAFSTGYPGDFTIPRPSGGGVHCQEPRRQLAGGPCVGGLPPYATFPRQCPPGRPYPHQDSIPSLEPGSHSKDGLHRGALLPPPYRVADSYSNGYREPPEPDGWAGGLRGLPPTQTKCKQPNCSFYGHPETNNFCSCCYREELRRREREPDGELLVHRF
# Procedure, shortened: as §1
# PRPF8 = PRPF8 (UniProt Q6P2Q9)
# Procedure, shortened: as §1
# PSMD7 = molecular target: T3, PSMD7 (UniProt P51665)
# T3 sequence (whole entry): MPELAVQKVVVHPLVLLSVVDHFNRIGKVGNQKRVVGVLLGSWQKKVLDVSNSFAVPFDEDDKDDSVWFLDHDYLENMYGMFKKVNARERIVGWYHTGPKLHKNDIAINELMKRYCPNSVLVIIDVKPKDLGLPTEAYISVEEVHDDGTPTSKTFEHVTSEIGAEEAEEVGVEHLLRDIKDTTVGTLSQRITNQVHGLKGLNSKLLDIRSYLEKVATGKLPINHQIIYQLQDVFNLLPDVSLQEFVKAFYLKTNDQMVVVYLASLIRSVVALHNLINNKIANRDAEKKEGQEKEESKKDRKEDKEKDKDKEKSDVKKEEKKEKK
# Procedure, shortened: as §1
# UCHL1 = UCHL1 (UniProt P09936)
# Sequence of UCHL1 (P09936 whole entry, looked up): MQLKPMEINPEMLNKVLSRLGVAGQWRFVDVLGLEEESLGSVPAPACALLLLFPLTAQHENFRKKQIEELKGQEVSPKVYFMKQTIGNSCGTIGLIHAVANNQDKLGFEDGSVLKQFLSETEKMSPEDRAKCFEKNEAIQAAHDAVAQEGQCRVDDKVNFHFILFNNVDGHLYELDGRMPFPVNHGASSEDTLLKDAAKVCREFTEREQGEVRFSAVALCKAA
# Procedure, shortened: as §1
# UCHL3 = molecular target: T4, UCHL3 (UniProt P15374)
# T4 sequence (whole entry): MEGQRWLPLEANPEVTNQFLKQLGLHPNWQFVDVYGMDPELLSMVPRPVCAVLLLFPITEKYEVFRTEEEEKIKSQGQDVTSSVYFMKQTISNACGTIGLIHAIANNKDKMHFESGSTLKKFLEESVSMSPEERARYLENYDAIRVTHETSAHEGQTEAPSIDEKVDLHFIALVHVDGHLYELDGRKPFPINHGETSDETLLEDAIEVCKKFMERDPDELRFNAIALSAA
# Procedure, shortened: as §1
# UCHL5 = molecular target: T5, UCHL5 (UniProt Q9Y5K5)
# T5 sequence (whole entry): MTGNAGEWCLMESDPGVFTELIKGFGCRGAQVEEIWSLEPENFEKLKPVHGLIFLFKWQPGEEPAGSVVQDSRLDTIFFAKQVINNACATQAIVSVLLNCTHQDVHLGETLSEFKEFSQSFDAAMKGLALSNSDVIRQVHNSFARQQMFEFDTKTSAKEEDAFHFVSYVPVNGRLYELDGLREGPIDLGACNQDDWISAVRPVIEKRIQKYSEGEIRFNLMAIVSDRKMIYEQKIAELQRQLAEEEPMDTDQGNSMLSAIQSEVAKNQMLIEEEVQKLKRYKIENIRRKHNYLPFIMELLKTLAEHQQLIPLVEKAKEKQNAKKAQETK
# Procedure, shortened: as §1
# USP10 = USP10 (UniProt Q14694)
# Sequence of USP10 (Q14694 whole entry): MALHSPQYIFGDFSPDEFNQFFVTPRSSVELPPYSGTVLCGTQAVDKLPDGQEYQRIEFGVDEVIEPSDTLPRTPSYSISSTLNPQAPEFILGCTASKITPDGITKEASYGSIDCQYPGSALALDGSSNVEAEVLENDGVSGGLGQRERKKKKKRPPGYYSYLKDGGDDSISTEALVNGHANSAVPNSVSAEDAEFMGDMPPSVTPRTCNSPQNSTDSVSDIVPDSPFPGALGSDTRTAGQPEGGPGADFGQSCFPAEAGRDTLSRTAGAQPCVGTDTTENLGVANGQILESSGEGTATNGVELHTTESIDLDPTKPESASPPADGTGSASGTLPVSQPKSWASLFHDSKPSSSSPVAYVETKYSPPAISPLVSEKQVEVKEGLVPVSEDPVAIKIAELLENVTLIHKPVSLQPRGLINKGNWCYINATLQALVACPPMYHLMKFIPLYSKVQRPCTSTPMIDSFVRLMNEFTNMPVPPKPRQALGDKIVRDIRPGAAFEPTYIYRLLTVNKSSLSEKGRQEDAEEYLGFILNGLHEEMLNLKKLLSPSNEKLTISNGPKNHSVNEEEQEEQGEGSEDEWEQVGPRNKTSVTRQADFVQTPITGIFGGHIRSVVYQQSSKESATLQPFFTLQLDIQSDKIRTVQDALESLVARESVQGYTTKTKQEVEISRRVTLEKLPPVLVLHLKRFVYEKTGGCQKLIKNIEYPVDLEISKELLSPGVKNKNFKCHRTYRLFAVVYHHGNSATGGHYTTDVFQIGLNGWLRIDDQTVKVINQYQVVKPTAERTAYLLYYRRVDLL
# Procedure, shortened: as §1
# USP15 = molecular target: T6, USP15 (UniProt Q9Y4E8)
# T6 sequence (whole entry): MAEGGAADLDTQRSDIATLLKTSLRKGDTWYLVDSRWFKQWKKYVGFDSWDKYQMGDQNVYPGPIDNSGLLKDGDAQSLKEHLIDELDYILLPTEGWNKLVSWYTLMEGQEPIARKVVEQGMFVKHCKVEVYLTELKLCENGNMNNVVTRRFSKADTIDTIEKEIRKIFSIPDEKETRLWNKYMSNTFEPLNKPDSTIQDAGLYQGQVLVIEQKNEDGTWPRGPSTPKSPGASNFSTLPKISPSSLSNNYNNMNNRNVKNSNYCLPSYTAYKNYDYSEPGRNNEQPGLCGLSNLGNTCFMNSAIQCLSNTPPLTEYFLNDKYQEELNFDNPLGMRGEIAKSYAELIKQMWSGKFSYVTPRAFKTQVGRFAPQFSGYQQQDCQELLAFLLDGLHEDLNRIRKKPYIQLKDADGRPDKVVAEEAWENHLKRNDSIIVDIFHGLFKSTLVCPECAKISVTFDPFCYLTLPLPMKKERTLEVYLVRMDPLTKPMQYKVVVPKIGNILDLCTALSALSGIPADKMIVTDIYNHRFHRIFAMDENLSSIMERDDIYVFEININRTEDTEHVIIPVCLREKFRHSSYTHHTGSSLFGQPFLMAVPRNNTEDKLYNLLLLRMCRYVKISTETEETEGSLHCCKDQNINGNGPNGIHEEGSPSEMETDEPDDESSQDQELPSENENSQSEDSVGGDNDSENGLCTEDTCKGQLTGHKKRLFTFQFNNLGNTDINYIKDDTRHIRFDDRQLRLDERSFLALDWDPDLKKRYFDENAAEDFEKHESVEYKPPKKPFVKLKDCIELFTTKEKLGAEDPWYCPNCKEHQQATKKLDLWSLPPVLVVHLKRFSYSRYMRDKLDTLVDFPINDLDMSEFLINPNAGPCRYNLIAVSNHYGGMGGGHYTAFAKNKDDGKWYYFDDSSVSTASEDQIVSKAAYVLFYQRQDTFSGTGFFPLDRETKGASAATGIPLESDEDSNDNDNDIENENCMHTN
# Procedure, shortened: as §1
structure (smiles),measurement,setting,value
Cc1cccn2cc(CCNC(=O)CCl)nc12.Cl,log2 ratio of Biotin-Ahx-Ub-VS probe labelling,OTUD6B,-0.414
same,log2 ratio of Biotin-Ahx-Ub-VS probe labelling,OTUD7B,-0.338
same,log2 ratio of Biotin-Ahx-Ub-VS probe labelling,PRPF8,0.19
same,log2 ratio of Biotin-Ahx-Ub-VS probe labelling,PSMD7,-0.207
same,log2 ratio of Biotin-Ahx-Ub-VS probe labelling,UCHL1,-1.98 (active)
same,log2 ratio of Biotin-Ahx-Ub-VS probe labelling,UCHL3,0.136
same,log2 ratio of Biotin-Ahx-Ub-VS probe labelling,UCHL5,-0.00232
same,log2 ratio of Biotin-Ahx-Ub-VS probe labelling,USP10,-0.0824
same,log2 ratio of Biotin-Ahx-Ub-VS probe labelling,USP15,-0.191
